The source made the active and inactive calls.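 Rule for the calls, unless noted: active = inhibition at or above 50% at 10 µM; inactive = inhibition below 50%.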

Results on 14 molecules are retold here after PubChem BioAssay.

The nature of assay [1]: inhibitors of TNFa-induced NFkB p65 translocation, primary screen, imaging, HUVEC, MLSMR starter and 10KST1 sets (AID 438;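 active = inhibition above 20% together with a positive visual image hit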;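 note: compound added about 3h40 before a 20 min TNFalpha stimulation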;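 for inhibition: signal is the nuclear over cytoplasmic p65 intensity ratio per well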). The conditions noted are these: HUVEC TNFa-induced p65 nuclear translocation; cell count: measured here: nuclei count (cytotoxicity indicator), at 2.08 µM; inhibition: at 2 µM, stronger effect = higher value, 0% TNFa-plus-vehicle, 100% no-TNFa wells.
Assay [2] can be described thus: reduction of polyQ htt aggregates in cells – imaging, exon1htt(103Q)mCFP cells, high-content imaging, primary screen (AID 483;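 active = visual image review flags a hit and inhibition of aggregation exceeds 20%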;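 note: compound exposure lasted 3 days before fixation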;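 for nuclei count: percent of the per-plate median nuclei count of sample wells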). The conditions noted are these: exon1htt(103Q)mCFP cell line, aggregate imaging, at 2 µM; inhibition of aggregation: stronger effect = higher value; nuclei count: measured here: cell count, toxicity.
Assay [3] in a line: endothelial E-selectin expression blockers – imaging, HUVEC, immunofluorescence, MLSMR starter and 10KST1 sets, primary screen (AID 487;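 active = visually confirmed hit in the image check and inhibition above 20%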;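 for inhibition: signal is fraction of cell area covered by stained E-selectin grains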;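 for nuclei count: 100% = median nuclei count of all wells on the same plate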). The conditions noted are these: HUVEC TNFalpha-induced E-selectin immunofluorescence imaging, at 2 µM; inhibition: stronger effect = higher value; nuclei count: measured here: cell number, toxicity.
For assay [4], the target named is Voltage-gated potassium channel subunit beta-2 (Rattus norvegicus) (UniProt P62483). The experiment in a line: inhibitors of rat Kvbeta2 reductase activity – biochemical, NADPH fluorescence, primary screen (AID 622;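 active = fluorescence slope higher than the sample average by over 3 SD, cut at about -0.22 in these data, passing the limit was not always enough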;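 note: slope of raw intensity against log time taken from 70 to 1610 s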). The note with it: recombinant KvBeta, 4-cyanobenzaldehyde reduction, at 10 µM, stronger effect = higher value.
Chain of Voltage-gated potassium channel subunit beta-2 (Rattus norvegicus) (P62483 whole entry, looked up): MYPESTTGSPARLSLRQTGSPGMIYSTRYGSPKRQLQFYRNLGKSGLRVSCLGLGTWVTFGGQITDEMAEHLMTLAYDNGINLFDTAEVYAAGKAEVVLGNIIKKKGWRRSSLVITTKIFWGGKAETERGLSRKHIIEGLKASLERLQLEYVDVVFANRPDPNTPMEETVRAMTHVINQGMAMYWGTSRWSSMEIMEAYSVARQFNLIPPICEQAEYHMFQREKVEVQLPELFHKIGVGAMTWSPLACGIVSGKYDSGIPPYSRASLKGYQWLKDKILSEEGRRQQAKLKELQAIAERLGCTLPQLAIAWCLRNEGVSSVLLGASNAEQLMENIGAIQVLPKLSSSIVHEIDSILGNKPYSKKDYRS
The target is the same in assay [5]. The experiment in a line: enhancers of rat Kvbeta2 NADPH turnover – biochemical, NADPH fluorescence, primary screen (AID 623;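 active = NADPH fluorescence slope more negative than the mean of all samples by about 3 SD, 99.7% confidence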;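 note: fluorescence intensity change per second fitted from 20 to 320 s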). The note with it: Recombinant KvBeta, NADPH fluorescence decrease slope, 10 min; at 10 µM; stronger effect = lower value.
For assay [6], the target named is Alpha-2C adrenergic receptor (Homo sapiens) (UniProt P18825). The experiment in a line: compounds altering alpha2C-coupled GIRK flux – cell-based, HEK293 alpha2C/GIRK1/2, thallium flux, primary screen (AID 624;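 active = fluorescence slope after compound addition differing from the mean of all screened samples at 99.7% confidence, in either direction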;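 note: slope of fluorescence ratio to pre-addition baseline per second over 15 to 24 s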). The note with it: thallium flux BTC fluorescence, at 10 µM, actives lie on both sides.
Chain of Alpha-2C adrenergic receptor (Homo sapiens) (P18825 whole entry, looked up): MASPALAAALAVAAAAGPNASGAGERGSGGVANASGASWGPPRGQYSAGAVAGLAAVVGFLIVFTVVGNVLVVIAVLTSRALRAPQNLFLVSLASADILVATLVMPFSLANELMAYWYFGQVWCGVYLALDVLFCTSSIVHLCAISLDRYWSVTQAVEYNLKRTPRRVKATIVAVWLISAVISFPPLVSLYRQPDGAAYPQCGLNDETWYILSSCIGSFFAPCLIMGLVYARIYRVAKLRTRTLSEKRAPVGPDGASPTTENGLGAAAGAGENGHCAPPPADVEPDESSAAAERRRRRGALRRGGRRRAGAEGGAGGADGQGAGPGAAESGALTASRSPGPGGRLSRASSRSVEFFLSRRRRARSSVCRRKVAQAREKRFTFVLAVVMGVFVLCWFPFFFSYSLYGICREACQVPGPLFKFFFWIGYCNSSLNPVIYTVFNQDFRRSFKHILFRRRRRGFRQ
Assay [7] can be described thus: blockers of RIG-like receptor reporter activation – cell-based, Sendai virus stimulus, luciferase, 10K MLSCN set, TLR/RLR signaling modifier project, primary screen (AID 602276).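 Note: firefly luciferase from ISG56 promoter only with Renilla not read in this screen; 0% = Sendai virus plus DMSO and 100% = medium plus DMSO without virus.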 The note with it: HEK293 RL24 IRF3 luciferase reporter, at 10 µM, stronger effect = higher value.
The nature of assay [8]: TLR3 IRF3 reporter activation blockers – cell-based, poly I:C stimulus, luciferase, 10K MLSCN set, primary screen (AID 602277;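 active = inhibition of the reporter signal at or above 50%; inactive = inhibition below 50%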). The conditions noted are these: HEK293-TLR3 RL24 IRF3 luciferase reporter, at 10 µM, stronger effect = higher value.

On to `COc1ccc2c(c1)C(=O)N(c1ccccc1OC)C(=O)C2`, for which the cell count in assay [1] is 320. For the same molecule, the inhibition in assay [1] was -3.9% (inactive); in assay [3], -22% (inactive); in assay [7], 14.7% (inactive); in assay [8], 10.2% (inactive). In assay [2], the inhibition of aggregation was -3.2% (inactive). The nuclei count stood at 80.8% in assay [2] and 110% in assay [3]. In assay [4], the fluorescence slope is -0.401 (inactive). Also, the NADPH fluorescence slope in assay [5] is -3.7e-05 (inactive). Moreover, the slope in assay [6] was 0.0052 (inactive).

For `CC1CCCCC1NC(=O)Cn1nnc(-c2ccc(Cl)cc2)n1` (centres undefined), the cell count in assay [1] was determined as 447. The inhibition is 1.9% (inactive) in assay [1], -27.6% (inactive) in assay [3], -4.91% (inactive) in assay [7] and -12% (inactive) in assay [8]. Besides, the inhibition of aggregation in assay [2] is -8.6% (inactive). For the same molecule, the nuclei count in assay [2] was 92.4%; in assay [3], 99.4%. Besides, in assay [4], the fluorescence slope is -0.578 (inactive). The NADPH fluorescence slope in assay [5] was -2.2e-05 (inactive). Besides, the slope in assay [6] is 0.00728 (inactive).

`CN(Cc1ccccc1)c1nc2c(c(=O)[nH]c(=O)n2C)n1Cc1ccccc1Cl`: the cell count in assay [1] was 364. Besides, the inhibition is -1% (inactive) in assay [1], -18.5% (inactive) in assay [3], 16% (inactive) in assay [7] and 23.3% (inactive) in assay [8]. Moreover, the inhibition of aggregation in assay [2] was -1.2% (inactive). In addition, the nuclei count in assay [2] turned out to be 108%; in assay [3] it was 102%. Also, in assay [4], the fluorescence slope was -0.6 (inactive). Further, the NADPH fluorescence slope in assay [5] was -2.7e-05 (inactive). Moreover, the slope in assay [6] was 0.00484 (inactive).

For the molecule `Cc1cc(NS(=O)(=O)c2ccc(NC(=O)COc3ccccc3C(C)C)cc2)no1`, the cell count in assay [1] amounted to 579. Also, the inhibition in assay [1] is -12.7% (inactive); in assay [3], -2.6% (inactive); in assay [7], 14.6% (inactive); in assay [8], 39.1% (inactive). The inhibition of aggregation in assay [2] was 17.6% (inactive). Also, the figures for the nuclei count in assay [2] and in assay [3] were 72.3% and 116%, respectively. Further, the fluorescence slope in assay [4] is -0.555 (inactive). Moreover, in assay [5], the NADPH fluorescence slope is -3.3e-05 (inactive). Also, the slope in assay [6] is 0.00559 (inactive).

In the case of `CCOc1ccc(OCc2cccc(C(=O)N3CCCC3)c2)cc1`, the cell count in assay [1] is 488. Further, the inhibition in assay [1] was 0% (inactive); in assay [3], 3.3% (inactive); in assay [7], -43% (inactive); in assay [8] it was -105% (inactive). In addition, the inhibition of aggregation in assay [2] is -4.9% (inactive). In addition, the nuclei count in assay [2] was 103%; in assay [3], 106%. In addition, in assay [4], the fluorescence slope is -0.423 (inactive). The NADPH fluorescence slope in assay [5] is -3.1e-05 (inactive). Also, the slope in assay [6] was 0.00502 (inactive).

As to `Cc1cc(C)c2c(n1)nn1c(C3CC3)cc(C(F)(F)F)nc21`, the cell count in assay [1] was determined as 631. The inhibition in assay [1] is -2% (inactive); in assay [3], -11.4% (inactive); in assay [7] it was 8.22% (inactive); in assay [8] it was 17.3% (inactive). In assay [2], the inhibition of aggregation is 1.3% (inactive). Further, the figures for the nuclei count in assay [2] and in assay [3] were 92.2% and 123%, respectively. For the same molecule, the fluorescence slope in assay [4] is -0.315 (inactive). Moreover, the NADPH fluorescence slope in assay [5] is 2.7e-06 (inactive). The slope in assay [6] was 0.00594 (inactive).

As to `CN(CC(=O)O)S(=O)(=O)c1cc(Cl)ccc1Cl`, in assay [1], the cell count is 416. The inhibition is 3.5% (inactive) in assay [1], -8.7% (inactive) in assay [3], -11.4% (inactive) in assay [7] and -16.7% (inactive) in assay [8]. Further, the inhibition of aggregation in assay [2] is -0.4% (inactive). Also, the nuclei count in assay [2] stood at 111%; in assay [3], 101%. Further, in assay [4], the fluorescence slope is -0.437 (inactive). Also, the NADPH fluorescence slope in assay [5] was -5e-05 (inactive). In addition, the slope in assay [6] is 0.0044 (inactive).

In the case of `Cc1nn(C)c(C)c1CN(C)C(=O)c1cc2nc(-c3ccco3)cc(C(F)(F)F)n2n1`, the cell count in assay [1] was 419. Besides, the inhibition was 5.7% (inactive) in assay [1], -33.1% (inactive) in assay [3], 1.09% (inactive) in assay [7] and -8.24% (inactive) in assay [8]. Moreover, in assay [2], the inhibition of aggregation was -21.4% (inactive). Also, the nuclei count in assay [2] was 128%; in assay [3] it was 106%. Further, the fluorescence slope in assay [4] is -0.182 (inactive). In addition, in assay [5], the NADPH fluorescence slope is -2e-05 (inactive). Further, in assay [6], the slope was 0.00389 (inactive).

Take `O=c1c2ccccc2nnn1CSc1nnc2sc3ccccc3n12`: the cell count in assay [1] is 558. Besides, the inhibition in assay [1] is -14.2% (inactive); in assay [3], -56% (inactive); in assay [7], 49% (inactive); in assay [8] it was 42.1% (inactive). Further, the inhibition of aggregation in assay [2] is -28.8% (inactive). Also, the nuclei count in assay [2] was 109%; in assay [3], 111%. Further, in assay [4], the fluorescence slope is -0.521 (inactive). In addition, the NADPH fluorescence slope in assay [5] is -4.5e-05 (inactive). For the same molecule, in assay [6], the slope was 0.00436 (inactive).

On to `CC(C)Cn1c(CN2CCN(c3ccccc3F)CC2)nc2c1c(=O)[nH]c(=O)n2C`, for which, in assay [1], the cell count was found to be 664. The inhibition in assay [1] is -7.7% (inactive); in assay [3] it was -7.3% (inactive); in assay [7], 10.6% (inactive); in assay [8] it was 19.7% (inactive). Moreover, the inhibition of aggregation in assay [2] was -8.3% (inactive). The nuclei count came to 101% in assay [2] and 103% in assay [3]. The fluorescence slope in assay [4] is -0.521 (inactive). Further, the NADPH fluorescence slope in assay [5] is -3.3e-05 (inactive). Also, in assay [6], the slope was 0.00688 (inactive).

Consider `Nc1cc(-c2ccc(Br)cc2)nn1S(=O)(=O)c1ccccc1`, for which the cell count in assay [1] was 807. For the same molecule, the inhibition in assay [1] is 6.9% (inactive); in assay [3], -57.9% (inactive); in assay [7], 6.44% (inactive); in assay [8], 32.2% (inactive). Further, in assay [2], the inhibition of aggregation is -1% (inactive). For the same molecule, the values for the nuclei count in assay [2] and in assay [3] were 93.9% and 109%, respectively. The fluorescence slope in assay [4] is -0.609 (inactive). For the same molecule, the NADPH fluorescence slope in assay [5] is -1.6e-05 (inactive). For the same molecule, the slope in assay [6] was 0.00722 (inactive).

As for `C=CCn1c2ccccc2c2nnc(SCC(=O)NC(C(=O)OC)C(C)C)nc21` (centres undefined), the cell count in assay [1] turned out to be 787. In addition, the inhibition in assay [1] was -1.4% (inactive); in assay [3] it was -83.9% (inactive); in assay [7] it was 14.6% (inactive); in assay [8], 27.7% (inactive). Moreover, the inhibition of aggregation in assay [2] is 10.3% (inactive). Also, the nuclei count in assay [2] came to 104%; in assay [3] it was 103%. Further, in assay [4], the fluorescence slope was -0.424 (inactive). Also, the NADPH fluorescence slope in assay [5] is -0.000127 (inactive). For the same molecule, the slope in assay [6] is 0.00508 (inactive).

`CCCC(=O)C1=C(N(C)c2ccccc2)CC(C)(C)C(C(=O)OC)C1=O` (centres undefined): the cell count in assay [1] worked out at 429. Moreover, the inhibition in assay [1] is -0.3% (inactive); in assay [3], -8.2% (inactive); in assay [7], 9.63% (inactive); in assay [8], 33.4% (inactive). Further, the inhibition of aggregation in assay [2] is 3.6% (inactive). Moreover, the nuclei count in assay [2] was found to be 92.5%; in assay [3] it was 121%. Besides, the fluorescence slope in assay [4] was -0.445 (inactive). For the same molecule, in assay [5], the NADPH fluorescence slope was -7.2e-06 (inactive). For the same molecule, in assay [6], the slope was 0.00268 (inactive).

For the molecule `Cc1ccc(-c2nn(C)c(=O)c3ccccc23)cc1S(=O)(=O)NCCN1CCOCC1`, in assay [1], the cell count turned out to be 325. The inhibition in assay [1] was 5% (inactive); in assay [3], -24.7% (inactive); in assay [7], -17.1% (inactive); in assay [8] it was 3.02% (inactive). Further, the inhibition of aggregation in assay [2] is 13.3% (inactive). In addition, the nuclei count turned out to be 100% in assay [2] and 113% in assay [3]. The fluorescence slope in assay [4] is -0.468 (inactive). For the same molecule, in assay [5], the NADPH fluorescence slope was 4.7e-05 (inactive). The slope in assay [6] is 0.00544 (inactive).

As a reminder, the inhibition is the relative decrease from the control value, in per cent.
